Test results as given in PubChem BioAssay (NCI).
Compounds without any hit were thinned out: in the full panel of roughly 83,000, 20% have a hit.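 The endpoint reported here, percent growth, reads 100 for growth as untreated, 0 for no net growth and -100 for all cells dead.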 Unmarked numbers belong to inactive results. Calls of active or inactive are those of the source. How the source made its calls: active means growth percent below 10; inactive means the rest.

How the values were obtained:
Assay in all cases: NCI-60 one-dose screen, 48 h (100 = growth as untreated, 0 = no growth, -100 = all killed)
Conditions in all cases: 10 µM unless noted
NCI-H23 lung = tested on: NCI-H23 lung
NCI-H226 lung = tested on: NCI-H226 lung
NCI-H322M lung = tested on: NCI-H322M lung
HOP-62 NSCLC = tested on: HOP-62 NSCLC
NCI-H460 lung = tested on: NCI-H460 lung
HOP-92 NSCLC = tested on: HOP-92 NSCLC
NCI-H522 lung = tested on: NCI-H522 lung
A549/ATCC NSCLC = tested on: A549/ATCC NSCLC
786-0 renal = tested on: 786-0 renal
COLO 205 colon = tested on: COLO 205 colon
DU-145 prostate = tested on: DU-145 prostate
K-562 leukemia = tested on: K-562 leukemia
MALME-3M melanoma = tested on: MALME-3M melanoma
MDA-MB-231 breast = tested on: MDA-MB-231 breast
RXF 393 renal = tested on: RXF 393 renal
SF-268 CNS = tested on: SF-268 CNS
SF-295 CNS = tested on: SF-295 CNS
SF-539 CNS = tested on: SF-539 CNS
UACC-257 melanoma = tested on: UACC-257 melanoma
M14 melanoma = tested on: M14 melanoma

SMILES	growth (NCI-H23 lung)	growth (NCI-H226 lung)	growth (NCI-H322M lung)	growth (HOP-62 NSCLC)	growth (NCI-H460 lung)	growth (HOP-92 NSCLC)	growth (NCI-H522 lung)	growth (A549/ATCC NSCLC)	growth (786-0 renal)	growth (COLO 205 colon)	growth (DU-145 prostate)	growth (K-562 leukemia)	growth (MALME-3M melanoma)	growth (MDA-MB-231 breast)	growth (RXF 393 renal)	growth (SF-268 CNS)	growth (SF-295 CNS)	growth (SF-539 CNS)	growth (UACC-257 melanoma)	growth (M14 melanoma)
CN(C)CCNc1nc2c3cc(Cl)ccc3nn2c2ccccc12	45.5%	61.1%	40.2%	43.9%	15.8%	36.8%	67%	31.5%	38.1%	26.3%	54.3%	46.5%	42%	46.8%	4.75% (active)	45.7%	26.9%	36.8%	52.5%	62.1%
C=C(C)[C@@H]1CC[C@]2(C)[C@H](CC=C3[C@@H]4[C@H](C)[C@@H](C)CC[C@]4(CO)CC[C@]32C)[C@@]1(C)CCCN	60.9%	84.5%	43.7%	-63.1% (active)	-81.9% (active)	4.6% (active)	-41.8% (active)	-31.6% (active)	39.3%	-57.2% (active)	28.4%	1.75% (active)	-79.1% (active)	3.87% (active)	21.7%	59%	77.2%	13%	-56.7% (active)	-46.2% (active)
Cc1nc2ncnc(Cl)c2[nH]1	95.3%	101%	98.2%	112%	104%	77.7%	91.3%	93.1%	105%	113%	106%	97.3%	106%	103%	112%	103%	107%	103%	91.1%	88.8%
O=CC1(C2(C=O)c3ccccc3-c3ccccc32)c2ccccc2-c2ccccc21	-28.8% (active)	-47.2% (active)	-20.9% (active)	-76.3% (active)	-46.9% (active)	-74.8% (active)	-84.5% (active)	-50.5% (active)	-84.4% (active)	-56% (active)	-63.3% (active)	-13.6% (active)	-71.8% (active)	-12.5% (active)	-61.4% (active)	-46.9% (active)	-59.8% (active)	-64.5% (active)	-76.1% (active)	-67.1% (active)
Cc1cc2c(O)c(-c3cccc(Cl)c3)c3sc(=O)oc3c2cc1C	12%	42.9%	59.8%	76.7%	24.9%	-31.3% (active)	12.7%	69.1%	78.8%	115%	48.1%	17.2%	58.4%	53.9%	63.5%	48.7%	66%	54.3%	39.6%	51.9%
Cc1oc(-c2ccc(Cl)cc2)nc1/C=C/C(=O)c1ccccc1	98.8%	88.4%	101%	110%	103%	88.4%	93.1%	99.1%	96.4%	114%	109%	99.1%	97.6%	101%	106%	97.1%	99.9%	99.5%	106%	104%
C=CC(=O)NCc1ccc(Nc2nccc(-c3ccc(N4CCCC4)c(C#N)c3)n2)cc1	49.7%	39.9%	41%	17.1%	23.3%	36.8%	19.2%	19.2%	17.6%	31.4%	46.3%	21%	44.9%	75.6%	-1.91% (active)	49.7%	22.9%	28%	39.8%	36.1%
Nc1ncnc2c1N=C(c1ccc(Cl)cc1)CC(c1ccc3c(c1)OCO3)N2 (stereo not given)	100%	90.8%	112%	88.1%	103%	59.8%	89.7%	98.4%	91.6%	98.6%	109%	71.3%	116%	88.6%	80.9%	91.1%	128%	88.3%	110%	118%
Cc1ccc(-c2csc(NC(=O)CN3CCN(c4cc5c(cc4F)c(=O)c(C(=O)O)cn5C4CC4)CC3)n2)cc1	4.26% (active)	28.6%	12.4%	11.2%	14.4%	-16.4% (active)	-11.7% (active)	3.47% (active)	22.6%	-17.6% (active)	13.1%	9.66% (active)	-2.34% (active)	6.47% (active)	27.2%	23.2%	-2.97% (active)	23.7%	-12.9% (active)	23%
O=C(Nc1ncc(Cc2ccc(Cl)c(C(F)(F)F)c2)s1)c1ccc2nnsc2c1	37.4%	66.5%	69.2%	51.5%	27.2%	64.9%	38.7%	40.7%	53.2%	57.3%	53.7%	24.7%	48.7%	67.4%	75.6%	50.7%	20%	5.13% (active)	64.9%	32.2%
CN1CCN(Cc2ccc(NC(=O)c3cncc(C#Cc4cnc(N)c5ccccc45)c3)cc2C(F)(F)F)CC1	-74.1% (active)	-91% (active)	-87.1% (active)	-74.7% (active)	-77.3% (active)	-74.4% (active)	-73.2% (active)	-89.1% (active)	-79.6% (active)	-78.1% (active)	-97.6% (active)	-13.3% (active)	-88.6% (active)	-86.2% (active)	-96.2% (active)	-61.1% (active)	-87.4% (active)	-97.8% (active)	-90.1% (active)	-79.3% (active)
COCCn1c(-c2csc(-c3cn(C)c4ccc(OC)cc34)n2)cc2cccnc21	63.8%	81.3%	82.4%	60.9%	21.7%	67.5%	-24.5% (active)	48%	30.9%	37.5%	62.7%	-25.5% (active)	106%	43.6%	52.3%	64.1%	58.9%	58.9%	54.5%	44.2%
O=C(/C=C/c1cccs1)c1ccc(Cl)nc1	102%	107%	99.3%	94.9%	106%	105%	82%	98.6%	93.7%	108%	106%	97.1%	95.7%	116%	119%	102%	101%	101%	100%	101%
O=C(CSc1nc2sc3c(c2c(=O)n1-c1ccccc1)CCCCC3)N/N=C/c1ccc(F)cc1	37.7%	86.9%	67.5%	19.9%	1.12% (active)	82.6%	44.3%	9.73% (active)	64.1%	33%	-0.517% (active)	64.2%	11.3%	-26.1% (active)	5.3% (active)	7.96% (active)	16.9%	-39.9% (active)	74.6%	51.6%
O=[N+]([O-])/C(=C/C=C/c1ccccc1)c1ccccc1	75.5%	87.8%	100%	35.9%	70.7%	-8.76% (active)	19.8%	72.6%	-7.75% (active)	23.2%	26%	24.4%	96.1%	61.7%	35.4%	35.3%	91.5%	36.8%	77%	37.8%
